Screens as filed in PubChem.
PNC assembly inh = High Content Assay for Compounds that inhibit the Assembly of the Perinucleolar Compartment; PC3M PTB-GFP, PNC prevalence imaging, 16 h; active compounds read low; 3.1% of 140,000 active; activity change (PNC), negative = inhibition, % at 10 µM;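 active = readout at or below -70, meaning at least 70% loss of cells showing the perinucleolar compartment, a nuclear body marking cancer cells; inconclusive = readout between -30 and a set limit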;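 note: plate controls were DMSO wells for no effect and camptothecin positive control wells for full effect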
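PC3M cells stably expressing PTB-GFP, 750–1000 cells/well, treated 16 h at 37 °C with compound (23 nl of library stock), in duplicate. After paraformaldehyde fixation and Hoechst stain, imaged at 20x; PNC prevalence scored by image analysis.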
ALDH1A1 block = qHTS Assay for Inhibitors of Aldehyde Dehydrogenase 1 (ALDH1A1). Purified ALDH1A1, NADH fluorescence, propionaldehyde substrate. Potency, µM (series often up to 75.3 µM), for inactives: at the top dose activity, negative = inhibition, usual class: inhibitors. Aldehyde dehydrogenase 1A1 (Homo sapiens), P00352. 7.3% of 220,000 active;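 note: potency is the fitted concentration of half-maximal effect; plate controls were no enzyme wells and a reference inhibitor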
Target sequence (P00352 whole entry, looked up): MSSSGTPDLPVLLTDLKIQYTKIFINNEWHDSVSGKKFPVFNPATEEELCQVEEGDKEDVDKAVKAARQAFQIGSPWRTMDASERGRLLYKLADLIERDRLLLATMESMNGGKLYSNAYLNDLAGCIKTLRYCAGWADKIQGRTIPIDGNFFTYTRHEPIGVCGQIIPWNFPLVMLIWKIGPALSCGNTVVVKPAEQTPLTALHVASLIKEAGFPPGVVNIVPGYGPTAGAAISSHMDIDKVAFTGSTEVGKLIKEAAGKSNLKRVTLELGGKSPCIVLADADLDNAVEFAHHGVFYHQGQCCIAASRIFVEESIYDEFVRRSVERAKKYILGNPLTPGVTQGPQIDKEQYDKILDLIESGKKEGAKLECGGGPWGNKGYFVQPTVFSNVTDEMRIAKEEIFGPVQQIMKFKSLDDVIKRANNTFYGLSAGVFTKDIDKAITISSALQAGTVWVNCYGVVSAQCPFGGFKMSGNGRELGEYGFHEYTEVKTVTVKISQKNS
HPGD inh = qHTS Assay for Inhibitors of HPGD (15-Hydroxyprostaglandin Dehydrogenase); 15-hydroxyprostaglandin dehydrogenase [NAD(+)] (Homo sapiens), P15428; purified HPGD, NADH fluorescence kinetic, PGE2 substrate; Potency, µM, for inactives: top-dose activity change, negative = inhibition, hits mostly inhibitors; 4.3% of 150,000 active; AID 894, 2007; note: potency is the fitted concentration of half-maximal effect
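20 nM HPGD preincubated 15 min at room temperature with compound in 50 mM Tris-HCl pH 8, 0.01% Tween 20. Started with 1 mM NAD+ and 30 uM prostaglandin E2; NADH fluorescence (360/450 nm) read 5 times over 30-s intervals, last minus first.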
Numbers without * were called inactive; [ ] = another dose, or the depositor's remark. Most compounds without a hit are left out; they make up all but 11% or so of the library. Unless noted, calls come from the whole dose curve; as a rule, active = well fitted inhibition curve with a large enough effect (not every such curve was filed as active); inconclusive = small, poorly fitted or top-dose-only effect, or another doubt; inactive = no such curve, though single readings can be large or run the other way. Unless noted, % is set by controls: 0 for no effect and ±100 for the full control effect.

Screening CC(C)(C)c1ccc(C(=O)NNc2ncccc2-n2cccc2)cc1 returned ALDH1A1 block -6%.
`CN(Cc1ccccc1)S(=O)(=O)c1ccc(Cl)c(C(=O)NCc2ccc3c(c2)OCO3)c1` gave PNC assembly inh 9, ALDH1A1 block inconclusive and HPGD inh -6%.
COc1ccc(S(=O)(=O)N2CCC(C(=O)N3CCOCC3)CC2)cc1 was read as PNC assembly inh -100*, ALDH1A1 block -2% and HPGD inh -7%.
Cc1nn(Cc2ccccc2)c2c1C(c1cccc(Cl)c1)C(C#N)=C(N)O2 (stereo not drawn) was read as PNC assembly inh 3, ALDH1A1 block inconclusive and HPGD inh -16%.
For Cc1ccc2[nH]c(=O)c(CN(CC3CCCO3)S(=O)(=O)c3c(C)ccc4nsnc34)cc2c1 (stereo not drawn) the results were PNC assembly inh 4, ALDH1A1 block inconclusive and HPGD inh -8%.
Screening NC(=O)C1CCN(C2CC(=O)N(Cc3cccs3)C2=O)CC1 (stereo not drawn) returned PNC assembly inh -19, ALDH1A1 block inconclusive and HPGD inh 5%.
Fc1ccccc1/C=N/NC(=S)Nc1ccc(Cl)cc1Cl was read as PNC assembly inh inconclusive, ALDH1A1 block -5% and HPGD inh -12%.
Screening Cc1cc(C)n(-c2ccc(-n3ccnc3)nn2)n1 returned PNC assembly inh inconclusive, ALDH1A1 block -7% and HPGD inh -11%.
Screening Cc1cc(NC(=O)c2ccc3c(c2)C(=O)N(CCC(C)C)C3=O)no1 returned PNC assembly inh -9, ALDH1A1 block inconclusive and HPGD inh 0%.
Screening CCc1c(C)nc2ncnn2c1N1CCCC(C(=O)NCc2ccc3c(c2)OCO3)C1 (stereo not drawn) returned PNC assembly inh -22, ALDH1A1 block -6% and HPGD inh -17%.
`CC(C)(C)c1cc(C(=O)Nc2ccccc2)ccn1` gave PNC assembly inh -122*, ALDH1A1 block 4% and HPGD inh -3%.
`COCCn1c(SCC(=O)c2ccc3c(c2)OCCO3)nnc1-c1ccoc1C` gave PNC assembly inh inconclusive, ALDH1A1 block 20µM* and HPGD inh -23%.
Screening CN(C)c1ccc(/C=N/NC(=O)C2COc3ccccc3O2)o1 (stereo not drawn) returned PNC assembly inh 13, ALDH1A1 block 22µM* and HPGD inh -11%.
N/C(CCN1CCCCC1)=N/O was read as PNC assembly inh -4, ALDH1A1 block 6% and HPGD inh -5%.
`O=C(NCc1ccco1)c1ccc2c(=O)n(-c3ccccc3)c(=S)[nH]c2c1` gave PNC assembly inh 46, ALDH1A1 block 0.22µM* and HPGD inh -3%.
Screening Cc1ccccc1C(=O)Nc1nnc(SC(C)C)s1 returned ALDH1A1 block 16µM*.
CCCOc1ccccc1N/C(=N/c1nc(C)cc(C)n1)NC(=O)Nc1ccc(Cl)cc1 was read as PNC assembly inh inconclusive, ALDH1A1 block -1% and HPGD inh -10%.
O=C(O)CCC(=O)Nc1ccc(C(=O)OCC(=O)c2ccc(Cl)cc2)cc1 was read as ALDH1A1 block 4%.
CCCCNC(=S)N(C)N=C1CCC(c2ccccc2)CC1 (stereo not drawn) was read as ALDH1A1 block 0.63µM*.
Screening CC(Nc1ccccc1)c1cc(Cl)ccc1O (stereo not drawn) returned PNC assembly inh inconclusive, ALDH1A1 block 8% and HPGD inh -27%.
For CC(C)(C)OC(=O)NCCC(=O)N/N=C/c1cccc2nccnc12 the results were ALDH1A1 block 7%.
For Cc1cc(Nc2ccc(N3CCC(C)CC3)cc2)n2ncnc2n1 the results were PNC assembly inh 11, ALDH1A1 block inconclusive and HPGD inh -11%.
For CCCCc1cc(=O)oc2cc(C)cc(O)c12 the results were PNC assembly inh 62, ALDH1A1 block 8.9µM* and HPGD inh -12%.
Screening Cn1c(=O)c2[nH]c(CCCCc3nc4c([nH]3)c(=O)n(C)c(=S)n4C)nc2n(C)c1=S returned ALDH1A1 block 12%[13.5 µM] and HPGD inh -5%.
O=C(c1ccco1)c1cn(CC(=O)N2CCCCC2)c2ccccc12 was read as PNC assembly inh -8 and ALDH1A1 block 2%.
For Cc1cc(C)c(NC(=O)c2cc3c(nc4sccn43)s2)c(C)c1 the results were PNC assembly inh 31, ALDH1A1 block inconclusive and HPGD inh -18%.
`CCC(C)Nc1c2c(nc3c(-c4ccccc4)c(C)nn13)CCC2` (stereo not drawn) gave PNC assembly inh 14, ALDH1A1 block inconclusive and HPGD inh -21%.
COc1ccccc1NC(=O)C(C)NS(=O)(=O)c1ccc(Cl)cc1 (stereo not drawn) was read as PNC assembly inh inconclusive, ALDH1A1 block -2% and HPGD inh -10%.
For CCN(CC)S(=O)(=O)c1ccc(N2CCOCC2)c(NCC(=O)Nc2ccc(F)cc2)c1 the results were ALDH1A1 block -1%.
`O=C(/C=C/c1ccc(Br)o1)OCc1ccccc1` gave PNC assembly inh 0, ALDH1A1 block inconclusive and HPGD inh -19%.
`Cc1nnc(SCC(=O)NCc2ccco2)n1-c1ccc(F)cc1` gave PNC assembly inh inconclusive, ALDH1A1 block 25µM* and HPGD inh -8%.
Screening O=C(NC(Cc1c[nH]c2ccccc12)C(=O)O)c1cccs1 (stereo not drawn) returned ALDH1A1 block -2%.
Screening O=c1c2cnn(-c3ccccc3)c2ncn1Cc1cccc(Cl)c1 returned PNC assembly inh -108*, ALDH1A1 block 1% and HPGD inh -8%.
COc1ccc(C(C)=O)cc1COC(=O)c1ccc(N)c([N+](=O)[O-])c1 was read as ALDH1A1 block 10µM*.
`CCOc1ccc(NC(=S)NNC(=O)CC(C)O)cc1` (stereo not drawn) gave ALDH1A1 block 3%.
Screening CCc1ccc2[nH]c(O)c(N=Nc3nc(-c4ccccc4)cs3)c2c1 returned PNC assembly inh 18, ALDH1A1 block 17% and HPGD inh -8%.
Screening COC(=O)c1ccc(Oc2coc3cc(OCc4ccc([N+](=O)[O-])cc4)ccc3c2=O)cc1 returned PNC assembly inh -1, ALDH1A1 block 7% and HPGD inh -7%.
For CCOC(=O)c1sc(NC(=O)c2cc(-c3ccc(C)cc3)nc3ccccc23)c(C#N)c1C the results were PNC assembly inh 51, ALDH1A1 block inconclusive and HPGD inh 22µM*.
`Cc1cc(=S)[nH]c(=S)[nH]1` gave ALDH1A1 block -6%.
Screening Cc1cccc2cc3c(N)c(C#N)sc3nc12 returned PNC assembly inh inconclusive, ALDH1A1 block -9% and HPGD inh -7%.
CCC(=O)Nc1ncc2c(n1)CC(c1ccco1)CC2=O (stereo not drawn) was read as PNC assembly inh inconclusive, ALDH1A1 block inconclusive and HPGD inh 0%.
`O=C(C(Cc1ccccc1)n1cccc1)N1CCCCC1` (stereo not drawn) gave PNC assembly inh inconclusive, ALDH1A1 block 3% and HPGD inh 13µM*.
Screening COc1cccc(Cn2c(Oc3cccc(C)c3)nc3c2c(=O)n(C)c(=O)n3C)c1 returned PNC assembly inh inconclusive, ALDH1A1 block inconclusive and HPGD inh -4%.
`CCOC(=O)c1cccc(NC(=O)CCS(=O)(=O)c2cccc3nsnc23)c1` gave PNC assembly inh inconclusive, ALDH1A1 block 22µM* and HPGD inh inconclusive.
